# How the values were obtained:
# Assay in all cases: DAPPL (digital affinity profiling via proximity ligation, sequencing); 10 mM Tris-HCl pH 7.5, 50 mM NaCl, 1 mM DTT, 4% glycerol, room temperature, 30 min; GST-TFs on glutathione beads, 16-mer random dsDNA library, 0.1% formaldehyde crosslink after washing; high values mean tight binding
# Conditions in all cases: protein: recombinant; tags: N-terminal GST; dsDNA, one strand shown
# [1] = molecular target: T1, FLI1 (Homo sapiens, UniProt Q01543 1-452)
# T1 sequence: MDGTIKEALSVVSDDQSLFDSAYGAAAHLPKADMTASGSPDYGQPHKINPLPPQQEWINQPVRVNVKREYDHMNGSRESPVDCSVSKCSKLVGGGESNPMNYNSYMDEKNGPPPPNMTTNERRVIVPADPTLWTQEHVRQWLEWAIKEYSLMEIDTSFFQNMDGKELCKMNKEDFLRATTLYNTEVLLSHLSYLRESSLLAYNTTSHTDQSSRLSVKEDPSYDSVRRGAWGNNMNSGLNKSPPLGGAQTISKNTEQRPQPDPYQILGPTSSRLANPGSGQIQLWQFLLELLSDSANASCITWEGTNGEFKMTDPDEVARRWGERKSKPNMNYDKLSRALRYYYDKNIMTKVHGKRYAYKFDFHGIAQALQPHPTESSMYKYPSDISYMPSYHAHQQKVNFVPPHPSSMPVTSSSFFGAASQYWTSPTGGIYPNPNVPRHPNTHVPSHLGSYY
# How it was run: (§1)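 Each value of binding signal is a hexamer's read frequency for a factor divided by the same hexamer's frequency in the tag-only sample. Barcoded, bead-captured GST fusions of human transcription factors made in yeast were pooled with that sample and incubated with 200 nmole of a random double-stranded 16-mer DNA library in Tris/NaCl/DTT/glycerol buffer at room temperature for 30 min. Washing, 0.1% formaldehyde crosslinking, proximity ligation, PCR and Illumina NextSeq500 sequencing followed.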
# [2] = molecular target: T2, ELK1 (Homo sapiens, UniProt P19419 1-428)
# T2 sequence: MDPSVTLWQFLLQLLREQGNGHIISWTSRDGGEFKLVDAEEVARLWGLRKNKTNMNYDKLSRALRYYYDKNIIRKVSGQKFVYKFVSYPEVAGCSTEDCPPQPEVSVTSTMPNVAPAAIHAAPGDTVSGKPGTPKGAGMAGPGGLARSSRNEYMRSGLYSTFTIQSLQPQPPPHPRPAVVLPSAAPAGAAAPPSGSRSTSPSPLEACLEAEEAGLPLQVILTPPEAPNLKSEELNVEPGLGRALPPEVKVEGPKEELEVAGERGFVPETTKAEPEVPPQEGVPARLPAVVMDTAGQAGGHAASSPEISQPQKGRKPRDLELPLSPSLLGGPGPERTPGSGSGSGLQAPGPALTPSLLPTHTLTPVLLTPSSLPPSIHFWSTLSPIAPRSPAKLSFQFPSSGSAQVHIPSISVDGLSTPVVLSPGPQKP
# How it was run: as §1
# [3] = molecular target: T3, GABPA (Homo sapiens, UniProt Q06546 1-454)
# T3 sequence: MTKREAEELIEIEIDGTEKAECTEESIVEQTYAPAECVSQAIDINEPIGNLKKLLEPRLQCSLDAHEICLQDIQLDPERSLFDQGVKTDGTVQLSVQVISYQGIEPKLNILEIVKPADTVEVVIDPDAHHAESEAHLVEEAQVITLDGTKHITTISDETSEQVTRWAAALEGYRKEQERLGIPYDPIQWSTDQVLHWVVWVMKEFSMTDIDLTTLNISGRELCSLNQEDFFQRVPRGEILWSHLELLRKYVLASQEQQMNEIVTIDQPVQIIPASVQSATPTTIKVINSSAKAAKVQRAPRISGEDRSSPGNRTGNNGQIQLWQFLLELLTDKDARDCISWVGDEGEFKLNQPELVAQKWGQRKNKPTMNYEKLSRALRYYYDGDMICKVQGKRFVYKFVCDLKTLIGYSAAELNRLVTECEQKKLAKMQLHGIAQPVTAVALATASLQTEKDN
# How it was run: as §1
# [4] = molecular target: T4, ERG (Homo sapiens, UniProt P11308 1-479)
# T4 sequence: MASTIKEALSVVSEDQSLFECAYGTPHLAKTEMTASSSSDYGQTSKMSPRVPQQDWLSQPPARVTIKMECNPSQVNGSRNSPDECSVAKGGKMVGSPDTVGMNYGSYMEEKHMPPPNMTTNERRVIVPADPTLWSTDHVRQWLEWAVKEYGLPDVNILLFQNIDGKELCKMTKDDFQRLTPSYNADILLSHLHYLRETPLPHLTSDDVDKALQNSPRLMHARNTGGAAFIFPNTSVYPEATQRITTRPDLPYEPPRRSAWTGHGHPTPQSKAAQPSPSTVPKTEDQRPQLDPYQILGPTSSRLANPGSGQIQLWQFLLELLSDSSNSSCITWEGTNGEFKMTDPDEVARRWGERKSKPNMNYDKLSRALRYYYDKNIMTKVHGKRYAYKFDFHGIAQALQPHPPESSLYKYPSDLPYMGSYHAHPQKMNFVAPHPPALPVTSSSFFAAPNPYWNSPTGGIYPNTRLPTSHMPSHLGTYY
# How it was run: as §1
# [5] = molecular target: ELF1 (Homo sapiens, UniProt P32519 1-619)
# Sequence of ELF1 (P32519 whole entry): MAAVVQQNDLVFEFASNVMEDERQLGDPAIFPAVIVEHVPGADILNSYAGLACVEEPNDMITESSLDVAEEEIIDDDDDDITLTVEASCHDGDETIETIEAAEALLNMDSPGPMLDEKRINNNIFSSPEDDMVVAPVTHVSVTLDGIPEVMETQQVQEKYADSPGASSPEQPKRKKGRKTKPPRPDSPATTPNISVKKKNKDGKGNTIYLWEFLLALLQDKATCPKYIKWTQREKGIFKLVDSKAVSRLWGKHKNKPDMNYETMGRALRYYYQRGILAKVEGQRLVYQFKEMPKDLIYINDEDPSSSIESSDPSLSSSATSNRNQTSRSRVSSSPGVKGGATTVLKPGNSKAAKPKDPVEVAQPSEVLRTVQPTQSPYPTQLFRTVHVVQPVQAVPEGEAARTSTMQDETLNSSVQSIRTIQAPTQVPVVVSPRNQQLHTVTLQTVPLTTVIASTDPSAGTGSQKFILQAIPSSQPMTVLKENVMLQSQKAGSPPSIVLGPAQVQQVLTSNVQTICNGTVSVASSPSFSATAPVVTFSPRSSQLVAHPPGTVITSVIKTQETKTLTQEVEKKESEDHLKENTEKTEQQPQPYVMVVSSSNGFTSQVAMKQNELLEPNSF
# How it was run: as §1
# [6] = molecular target: T5, EHF (Homo sapiens, UniProt Q9NZC4 1-300)
# T5 sequence: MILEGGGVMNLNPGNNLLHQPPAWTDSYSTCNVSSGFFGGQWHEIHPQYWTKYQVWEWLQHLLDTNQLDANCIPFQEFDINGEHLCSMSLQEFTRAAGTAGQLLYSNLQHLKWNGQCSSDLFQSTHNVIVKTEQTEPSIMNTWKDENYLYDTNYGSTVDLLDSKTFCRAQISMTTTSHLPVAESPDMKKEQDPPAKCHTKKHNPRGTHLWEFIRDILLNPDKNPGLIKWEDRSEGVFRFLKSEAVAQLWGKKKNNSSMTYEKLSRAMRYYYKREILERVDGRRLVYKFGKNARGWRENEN
# How it was run: as §1
# [7] = molecular target: SPI1 (Homo sapiens, UniProt P17947 1-270)
# How it was run: as §1
# [8] = molecular target: SPIB (Homo sapiens, UniProt Q01892 1-262)
# Sequence of SPIB (Q01892 whole entry): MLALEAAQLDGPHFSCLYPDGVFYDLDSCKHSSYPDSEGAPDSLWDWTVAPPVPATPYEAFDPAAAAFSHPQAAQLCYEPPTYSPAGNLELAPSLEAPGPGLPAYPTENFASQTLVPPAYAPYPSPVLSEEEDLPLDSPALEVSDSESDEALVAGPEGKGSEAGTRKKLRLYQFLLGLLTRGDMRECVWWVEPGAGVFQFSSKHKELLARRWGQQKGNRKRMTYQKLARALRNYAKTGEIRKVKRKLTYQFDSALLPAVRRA
# How it was run: as §1
# [9] = molecular target: T6, ELK3 (Homo sapiens, UniProt P41970 1-407)
# T6 sequence: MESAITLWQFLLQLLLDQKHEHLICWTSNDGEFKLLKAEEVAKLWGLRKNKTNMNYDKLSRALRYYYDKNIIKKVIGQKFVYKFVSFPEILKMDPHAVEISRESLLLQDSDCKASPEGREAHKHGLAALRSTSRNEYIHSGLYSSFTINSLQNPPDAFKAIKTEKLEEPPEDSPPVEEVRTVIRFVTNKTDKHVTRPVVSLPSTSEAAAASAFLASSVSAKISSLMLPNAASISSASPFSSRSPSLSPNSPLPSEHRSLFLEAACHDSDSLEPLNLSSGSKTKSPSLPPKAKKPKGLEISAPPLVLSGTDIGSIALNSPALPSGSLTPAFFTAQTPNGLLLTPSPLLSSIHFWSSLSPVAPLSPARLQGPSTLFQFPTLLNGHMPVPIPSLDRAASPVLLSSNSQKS
# How it was run: as §1
sequence,measurement,setting,value
TTCGAT,binding signal,[1],"1.32 fold enrichment (6-mer frequency, TF over GST control)"
same,binding signal,[2],"1.23 fold enrichment (6-mer frequency, TF over GST control)"
same,binding signal,[3],"1.22 fold enrichment (6-mer frequency, TF over GST control)"
same,binding signal,[4],"1.43 fold enrichment (6-mer frequency, TF over GST control)"
same,binding signal,[5],"1.41 fold enrichment (6-mer frequency, TF over GST control)"
same,binding signal,[6],"1.38 fold enrichment (6-mer frequency, TF over GST control)"
same,binding signal,[7],"1.29 fold enrichment (6-mer frequency, TF over GST control)"
same,binding signal,[8],"1.24 fold enrichment (6-mer frequency, TF over GST control)"
same,binding signal,[9],"1.32 fold enrichment (6-mer frequency, TF over GST control)"
TAGGCT,binding signal,[1],"1.22 fold enrichment (6-mer frequency, TF over GST control)"
same,binding signal,[2],"1.18 fold enrichment (6-mer frequency, TF over GST control)"
same,binding signal,[3],"1.3 fold enrichment (6-mer frequency, TF over GST control)"
same,binding signal,[4],"1.23 fold enrichment (6-mer frequency, TF over GST control)"
same,binding signal,[5],"1.21 fold enrichment (6-mer frequency, TF over GST control)"
same,binding signal,[6],"1.2 fold enrichment (6-mer frequency, TF over GST control)"
same,binding signal,[7],"1.19 fold enrichment (6-mer frequency, TF over GST control)"
same,binding signal,[8],"1.1 fold enrichment (6-mer frequency, TF over GST control)"
same,binding signal,[9],"1.26 fold enrichment (6-mer frequency, TF over GST control)"
GTTCGA,binding signal,[1],"1.13 fold enrichment (6-mer frequency, TF over GST control)"
same,binding signal,[2],"1.12 fold enrichment (6-mer frequency, TF over GST control)"
same,binding signal,[3],"1.17 fold enrichment (6-mer frequency, TF over GST control)"
same,binding signal,[4],"1.07 fold enrichment (6-mer frequency, TF over GST control)"
same,binding signal,[5],"1.08 fold enrichment (6-mer frequency, TF over GST control)"
same,binding signal,[6],"1.14 fold enrichment (6-mer frequency, TF over GST control)"
same,binding signal,[7],"1.04 fold enrichment (6-mer frequency, TF over GST control)"
same,binding signal,[8],"1.05 fold enrichment (6-mer frequency, TF over GST control)"
same,binding signal,[9],"1.15 fold enrichment (6-mer frequency, TF over GST control)"
TGGCAC,binding signal,[1],"1.19 fold enrichment (6-mer frequency, TF over GST control)"
same,binding signal,[2],"1.23 fold enrichment (6-mer frequency, TF over GST control)"
same,binding signal,[3],"1.15 fold enrichment (6-mer frequency, TF over GST control)"
same,binding signal,[4],"1.27 fold enrichment (6-mer frequency, TF over GST control)"
same,binding signal,[5],"1.09 fold enrichment (6-mer frequency, TF over GST control)"
same,binding signal,[6],"1.26 fold enrichment (6-mer frequency, TF over GST control)"
same,binding signal,[7],"1.14 fold enrichment (6-mer frequency, TF over GST control)"
same,binding signal,[8],"1.18 fold enrichment (6-mer frequency, TF over GST control)"
same,binding signal,[9],"1.17 fold enrichment (6-mer frequency, TF over GST control)"
TCCCTG,binding signal,[1],"1.28 fold enrichment (6-mer frequency, TF over GST control)"
same,binding signal,[2],"1.25 fold enrichment (6-mer frequency, TF over GST control)"
same,binding signal,[3],"1.36 fold enrichment (6-mer frequency, TF over GST control)"
same,binding signal,[4],"1.28 fold enrichment (6-mer frequency, TF over GST control)"
same,binding signal,[5],"1.32 fold enrichment (6-mer frequency, TF over GST control)"
same,binding signal,[6],"1.33 fold enrichment (6-mer frequency, TF over GST control)"
same,binding signal,[7],"1.29 fold enrichment (6-mer frequency, TF over GST control)"
same,binding signal,[8],"1.35 fold enrichment (6-mer frequency, TF over GST control)"
same,binding signal,[9],"1.14 fold enrichment (6-mer frequency, TF over GST control)"
CAACTG,binding signal,[1],"1.18 fold enrichment (6-mer frequency, TF over GST control)"
same,binding signal,[2],"1.15 fold enrichment (6-mer frequency, TF over GST control)"
same,binding signal,[3],"1.15 fold enrichment (6-mer frequency, TF over GST control)"
same,binding signal,[4],"1.2 fold enrichment (6-mer frequency, TF over GST control)"
same,binding signal,[5],"1.27 fold enrichment (6-mer frequency, TF over GST control)"
same,binding signal,[6],"1.17 fold enrichment (6-mer frequency, TF over GST control)"
same,binding signal,[7],"1.05 fold enrichment (6-mer frequency, TF over GST control)"
same,binding signal,[8],"1.13 fold enrichment (6-mer frequency, TF over GST control)"
same,binding signal,[9],"1.09 fold enrichment (6-mer frequency, TF over GST control)"
ACGCAC,binding signal,[1],"1.06 fold enrichment (6-mer frequency, TF over GST control)"
same,binding signal,[2],"1.09 fold enrichment (6-mer frequency, TF over GST control)"
same,binding signal,[3],"1.04 fold enrichment (6-mer frequency, TF over GST control)"
same,binding signal,[4],"1.02 fold enrichment (6-mer frequency, TF over GST control)"
same,binding signal,[5],"1.06 fold enrichment (6-mer frequency, TF over GST control)"
same,binding signal,[6],"1.03 fold enrichment (6-mer frequency, TF over GST control)"
same,binding signal,[7],"1.03 fold enrichment (6-mer frequency, TF over GST control)"
same,binding signal,[8],"1.07 fold enrichment (6-mer frequency, TF over GST control)"
same,binding signal,[9],"1.09 fold enrichment (6-mer frequency, TF over GST control)"

# From publication PMC7862700, “An all-to-all approach to the identification of sequence-specific readers for epigenetic DNA modifications on cytosine”
